Cycloheximide cs = Cycloheximide Counterscreen for Small Molecule Inhibitors of Shiga Toxin; cell reporter, cycloheximide protein synthesis inhibition counterscreen; max response, %; 300,000 compounds, 12% hits; AID 2314, 2010; in the data active = max response mostly above about 13%, no sharp cut-off; inactive = mostly below about 14%; note: read at 38.3 µM for the half of the compounds with a filed dose
Shiga toxin inh = A qHTS for Small Molecule Inhibitors of Shiga Toxin. Vero cells, Shiga toxin protein synthesis inhibition reporter. 290,000 compounds, 9.2% hits. inhibition, % at 38.7 µM; in the data active = inhibition mostly above about 28%, no sharp cut-off; inactive = mostly below about 43%
AMA1 RON2 block = qHTS for Inhibitors of AMA1-RON; Towards Development of Antimalarial Drug Lead: Primary Screen; Plasmodium falciparum AMA1 (3D7) - RON2 peptide interaction; AlphaScreen AMA1-biotinylated RON2 peptide binding; Potency, µM (top dose mostly 58.2 µM), actives largely listed as inhibitors; 360,000 compounds, 0.2% hits; active = well fitted inhibition curve with a large enough effect; inconclusive = small, poorly fitted or top-dose-only effect; inactive = no such curve, though single readings can be large or run the other way; note: nearly all actives have a fitted effect of over 45% in size
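AMA1 (3D7) with his tag at 25 nM final met compounds first, then biotinylated RON2 peptide at 25 nM; detection used donor plus acceptor beads, 10 µg/mL apiece, read by AlphaScreen after 30 min at room temperature.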
Marburg entry inh = qHTS for inhibitors of binding or entry into cells for Marburg Virus; 300,000 compounds, 1.8% hits; Marburg virus pseudotyped entry inhibition, cell reporter; Potency, µM (doses to about 37.8 µM), hits mostly inhibitors; calls by dose curve; tested in HEK293 cells
Lassa entry inh = qHTS for Inhibitors of binding or entry into cells for Lassa Virus. 300,000 compounds, 1.2% hits. Lassa virus pseudotype entry inhibition, cell reporter. Potency, µM (highest dose often 37.9 µM), hits mostly inhibitors; calls by dose curve; tested in HEK293 cells; note: nearly all actives have a fitted effect of over 50% in size
Each line names hits and unclear results; the compound was inactive in the other large screens. The full list was thinned out, with hits kept by preference.

O=C(O)CC1(CC(=O)N2CCOCC2)CCCC1	none
Cn1cccc1-c1cc(C(=O)N/N=C/c2cccc(O)c2)[nH]n1	Cycloheximide cs 30, Shiga toxin inh 56, Lassa entry inh inconclusive
O=C(O)/C=C(\Oc1ccccc1)C1(O)CCCCC1	none (no result: Marburg entry inh, Lassa entry inh)
O=C(O)CSc1ncnc2c1oc1ccccc12	none
COc1ccc(-c2cccc(-c3cc(=O)oc4cc5c(cc34)OCO5)c2)cc1	Cycloheximide cs 30 (no result: Marburg entry inh, Lassa entry inh)
CN1CC=C2C(C#N)=C(N)C(C#N)(C#N)[C@H](c3ccoc3)[C@H]2C1	none
CCOC(=O)N1CCN(C(=O)c2oc3ccc(S(=O)(=O)N4CCCCC4)cc3c2C)CC1	Marburg entry inh inconclusive
Cc1cc(NC(=O)CSc2nc3c(cc2C#N)CCCC3)no1	Cycloheximide cs 38, Shiga toxin inh 49, Marburg entry inh inconclusive, Lassa entry inh inconclusive
Cc1ccn2cc(-c3cc4ccccc4oc3=O)nc2c1	Cycloheximide cs 44, Shiga toxin inh 76, Marburg entry inh inconclusive, Lassa entry inh 1.6µM
Cc1nn(C(=O)c2cccc(F)c2)c(C)c1S(=O)(=O)N1CCOCC1	none (no result: Cycloheximide cs, Shiga toxin inh, AMA1 RON2 block, Marburg entry inh)
Cc1cc(NC(=O)C2CC2)ccc1NC(=O)c1cccs1	Marburg entry inh inconclusive, Lassa entry inh inconclusive
O=Cc1ccccc1OCCOc1ccccc1C=O	Cycloheximide cs 34, Shiga toxin inh 52, Lassa entry inh inconclusive
CC(=O)Nc1ccc2nc(-c3cccs3)[nH]c2c1	Cycloheximide cs 27, Shiga toxin inh 68
Cc1ccc(S(=O)(=O)Nc2cc3c(C(=O)OCc4ccccc4)c(C)oc3c3ccccc23)c(C)c1	none (no result: Cycloheximide cs, Shiga toxin inh, AMA1 RON2 block)
CCCc1cc2c(=O)c(-c3ccc4c(c3)OCCO4)coc2cc1OC(=O)c1ccco1	Cycloheximide cs 30, Shiga toxin inh 98, Marburg entry inh inconclusive
CC(C)(C)c1ccc([C@@H](O)CCCN2CCC(C(O)(c3ccccc3)c3ccccc3)CC2)cc1	none (no result: Cycloheximide cs, Shiga toxin inh, AMA1 RON2 block, Lassa entry inh)
Cc1ccc(NC(=O)c2ccc3c(=O)n4c(nc3c2)CCC4)cc1S(=O)(=O)N(C)C	none (no result: Cycloheximide cs, Shiga toxin inh)
c1ccc(Cc2nn3c(COc4ccccc4)nnc3s2)cc1	Cycloheximide cs 13, Shiga toxin inh 60
C=CCSc1nnc2c(n1)[nH]c1c(C)cccc12	Cycloheximide cs 40, Shiga toxin inh 60, Marburg entry inh inconclusive
COc1ccc(C=C(c2nc3ccccc3s2)c2nc3ccccc3s2)cc1O	Cycloheximide cs 89.0, Shiga toxin inh active, Marburg entry inh inconclusive, Lassa entry inh inconclusive
Cc1ccc(C(=O)C2Oc3ccccc3C3CC(c4ccc(C)cc4)=NN23)cc1 (stereo not given)	Cycloheximide cs 53, Shiga toxin inh 60, Marburg entry inh inconclusive
CCN(CC)CCCNC(=O)c1oc2ccc(S(=O)(=O)N3CC(C)CC(C)C3)cc2c1C (stereo not given)	Marburg entry inh 10µM, Lassa entry inh inconclusive
CC(C)C[C@@H](CNCC(=O)[C@H](CC(C)C)NC(=O)c1[nH]cnc1C(=O)N[C@@H](C)CN)NC(=O)c1nc[nH]c1C(=O)N[C@@H](CC(=O)O)C(=O)O	none (no result: Cycloheximide cs, Shiga toxin inh, Marburg entry inh, Lassa entry inh)
Cc1cc(OCCn2c(CCNC(=O)C3CCCCC3)nc3ccccc32)ccc1Cl	none (no result: AMA1 RON2 block)
CCOC(=O)c1ccc2nc(C)c(CCC(C)=O)c(Cl)c2c1	Cycloheximide cs 39, Shiga toxin inh 93, Lassa entry inh inconclusive
COc1ccc(C(=O)Nc2ccc(-c3nc4cc(C)ccc4o3)c(O)c2)cc1	none (no result: Cycloheximide cs, Shiga toxin inh, AMA1 RON2 block, Marburg entry inh)
CC(C)NC(=O)CSc1nc2ccccc2c(=O)n1Cc1ccc(C(=O)NC(C)C)cc1	none (no result: Cycloheximide cs, Shiga toxin inh, AMA1 RON2 block, Marburg entry inh)
COc1ccc(NC(=O)CCNC(=O)c2ccco2)c(OC)c1	Cycloheximide cs 28
O=C(Cc1ccccc1)c1ccc(Cl)cc1	Cycloheximide cs 32.1, Shiga toxin inh 60.1, Marburg entry inh inconclusive
Cc1ccc(Cn2c(C)c3cnn(CC(=O)NC4CCCC4)c(=O)c3c2C)cc1	Cycloheximide cs 10, Shiga toxin inh 30 (no result: Marburg entry inh, Lassa entry inh)
CCCOc1cccc(C2c3c(oc4ccc(F)cc4c3=O)C(=O)N2c2nc(C)c(C(C)=O)s2)c1 (stereo not given)	Marburg entry inh inconclusive (no result: Cycloheximide cs, Shiga toxin inh, AMA1 RON2 block)
Cc1c(C)n(Cc2ccccc2)c2ccc(C(=O)OCCN(C)C)cc12	Cycloheximide cs 29, AMA1 RON2 block inconclusive, Marburg entry inh inconclusive
NC(=S)NNC(=O)c1ccccc1Cl	none (no result: Marburg entry inh, Lassa entry inh)
O=C(NCCCN1CCCCCC1)c1ccc2c(c1)sc1nc(-c3ccccc3)cn12	none (no result: Cycloheximide cs, Shiga toxin inh, AMA1 RON2 block, Marburg entry inh)
Cc1ccc(NC(=O)CCn2nnc3ccccc32)c(C)c1	Marburg entry inh inconclusive
Cc1cc(C)cc(NC(=O)CCS(=O)(=O)c2cccc3nsnc23)c1	none (no result: Cycloheximide cs, Shiga toxin inh, AMA1 RON2 block)
CCOc1cc(/C=N/OC(C)=O)ccc1OCc1ccccc1	Cycloheximide cs 12
O=C(Nc1ccc(-c2nc3cc(NC(=O)c4ccccc4F)ccc3o2)cc1)c1ccccc1F	none (no result: Cycloheximide cs, Shiga toxin inh, AMA1 RON2 block, Marburg entry inh)
Cc1cc(C)c2c(n1)sc1c(=O)n(-c3cc(Cl)ccc3C)nnc12	none (no result: Cycloheximide cs, Shiga toxin inh, AMA1 RON2 block)
CCC(=O)c1ccc(OCC(=O)OCC(=O)Nc2sccc2C(N)=O)cc1	none
N/C(=N\OC(=O)c1cccc(Br)c1)c1ccccc1	Cycloheximide cs 27, Shiga toxin inh 59, Marburg entry inh inconclusive
O=C(Nc1ccc2c(c1)OCCO2)c1c(Cl)cccc1Cl	none (no result: Cycloheximide cs, Shiga toxin inh, Marburg entry inh, Lassa entry inh)
Cc1nc(NC(=S)NC(=O)c2ccccc2)sc1C(=O)N(C)C	Cycloheximide cs 22, Lassa entry inh inconclusive
O=[N+]([O-])c1cccc(-c2cnc3ccccc3n2)c1	Cycloheximide cs 24.1, Shiga toxin inh 63.3 (no result: Marburg entry inh, Lassa entry inh)
O=C(Nc1ccc(N2CCOCC2)cc1)c1cccnc1	Cycloheximide cs 28, Shiga toxin inh 38, Lassa entry inh inconclusive
CC(=O)N1CCN(c2ccc(NC(=O)c3ccccc3C)cc2)CC1	Cycloheximide cs 10, Marburg entry inh inconclusive
COC(=O)C(O)(c1ccc(NC(=S)NC(=O)c2ccc(Cl)cc2Cl)cc1)C(F)(F)F (stereo not given)	Lassa entry inh inconclusive
NC1=C(c2ccc([N+](=O)[O-])cc2)C(=O)CO1	none
O=C(NNC(=S)Nc1ccccc1)c1ccc(O)cc1	Cycloheximide cs 45.2, Shiga toxin inh 73.4 (no result: Marburg entry inh, Lassa entry inh)
Cc1ccc(-n2c(SCC(N)=O)nc3c(oc4ccccc43)c2=O)cc1C	none (no result: Cycloheximide cs, Shiga toxin inh, AMA1 RON2 block, Lassa entry inh)
O=C1COc2cc(S(=O)(=O)CCC(=O)N3CCN(c4cccc(Cl)c4)CC3)c(Cl)cc2N1	none (no result: Cycloheximide cs, Shiga toxin inh, AMA1 RON2 block, Marburg entry inh)
COc1cccc(-c2nc(-c3ccc(NC(=O)c4cccnc4)cc3)no2)c1	Marburg entry inh inconclusive, Lassa entry inh inconclusive
CC(=O)c1cccc(NC(=O)CCNC(=O)c2ccccc2Cl)c1	none
COc1cc2ncn(-c3cc(OCc4ccccc4C(F)(F)F)c(C(=O)N(C)C)s3)c2cc1OC	none (no result: Cycloheximide cs, Shiga toxin inh, AMA1 RON2 block, Marburg entry inh)
Cc1cc(C(=O)CSc2nncs2)c(C)n1-c1ccc2c(c1)OCO2	Cycloheximide cs 26, Shiga toxin inh 62
Nc1nc(Nc2cccc(F)c2)nc(NCc2ccco2)c1[N+](=O)[O-]	Cycloheximide cs 13, Marburg entry inh inconclusive, Lassa entry inh inconclusive
O=C(Nc1ccc(N2CCN(C(=O)c3ccco3)CC2)c(Cl)c1)c1cccnc1	none
O=C(COc1ccccc1)Nc1ccccc1C(=O)OCc1cc(=O)n2nc(C3CC3)sc2n1	none (no result: Cycloheximide cs, Shiga toxin inh, AMA1 RON2 block, Marburg entry inh)
Cc1ccc(C(=O)Nc2cccc(C(=O)O)c2)cc1	Cycloheximide cs 41.8, Shiga toxin inh 71.0, Marburg entry inh inconclusive, Lassa entry inh 5.8µM
